# In all, about 25,000 sequences were measured (“ln(normalized median fluorescence intensity)”: median about 6.7, highest 2% from about 10 on). Many of the other results were omitted from the sample, so the highest values are more common in it than they were.
# System: PfHDP1 homeodomain (GST-tagged)
# Experiment: gcPBM binding intensity (ln(normalized median fluorescence intensity)); higher = stronger DNA binding
# Method in brief: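 Using an Agilent 4 × 180k array, primer-extended double-stranded 36-bp intergenic genomic probes and negative controls were exposed for 1 h to GST-fused P. falciparum DNA-binding domains expressed in E. coli. Binding was carried out in 1× PBS with 1% milk, 0.2 mg/ml BSA, 0.5% salmon testes DNA and 0.03% Triton X-100, and protein was detected with Alexa488 anti-GST antibody and a 488 nm scan. Binding intensity is the highest Masliner-normalised natural-log median intensity across replicate spots of either probe orientation.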
row,Sequence,gcPBM binding intensity (ln)
1,AATCATATTAGTATGGTGCAACATATATAAATATAT,11
2,CATATAGTAATATATACACACACTTGTCTTGTAAAA [CACACA_site8238],6.54
3,AATTTTATTACTTTTACACACCTATATATCATTCAT [CACACA_site7525],6.91
4,TATATTAACAAAATGGTGCAATAATTTCTATATTGT [GTGCAC_site9430],10.4
5,TATCCTTATATTTGCACACACACACCCTAAAATGAA [CACACA_site1029],10.6
6,TTTGTTATATTTAATACACACATATTATAAACACAT [CACACA_site7703],6.88
7,ATATAAAAAAATTGCACACATAAATATATACATATA [CACACA_site1218],10.1
8,TATAAATACATACATACACACATATATATATATATT [CACACA_site6116],6.81
9,AAGAAAAACAATGAGATAAAGAAGAGAAAATATGTC [TGCATGCA_negctrl_site415],6.88
10,TAAAAAATTAATAAAGTGCATAAATATTACAATATT,7.68
11,TAGGTCATATTTTTTGCACACAAAAAAAAATATAAA [CACACA_site3380],9.79
12,TTATAAAAGAAAAAAAAAAAAAAAAAAAAAAAAAAA [CACACA_negctrl_site1006],6.11
13,TATGTCAATTTTCATACATGCGCATAATCTTTATTT [TGCATGCA_site807],7.53
14,TTATTATAAATGTTTTGTACGTACATCCGAAAATAA [XGTACX_site2175],6.57
15,TTTATTTATATAATTACACACATATATACACAAATG [CACACA_site8903],6.83
16,TTTGAAAAGTTGAAATGTACACATTTACACATATTT [XGTACX_site1641],6.24
17,TTATAATAATTTTATGCACACAGAAAAATACAAGGT [CACACA_site9169],10.2
18,TAAATATATATATATTGTACAAAACAAATGTGAATT [XGTACX_site696],7.1
19,TAGTATGATAACTTGGGTACATAAATATGGAGTATC [XGTACX_site1296],6.81
20,AATATAATATAATGCACACATAAAAAAAAAAAAATC [CACACA_site1303],10.6
21,AAAAAAAAAAAAGGCACACAAACATATGTAGACATA [CACACA_site2284],6.61
22,TTTTTTTCAATATTTGCACACGATTAAAATATTTAA [CACACA_site5266],10.6
23,TTTATATTTTAAAAAATAATATTATGTATTTTTAAA [TGCATGCA_negctrl_site507],6.01

row,Sequence,gcPBM binding intensity (ln)
1,ATTATATTTATGTTGGTGCATTATACATGAAATTTA,10.5
2,ATATATTATGGGTGTGCACACAATATTTATATGTTC [CACACA_site2270],10.9
3,GTATATAATTTATGTGCACACACTCCTATTTTTAGC [CACACA_site49],11.1
4,TAAGGGATATGTATATGTACATACAAATATATATAA [XGTACX_site2892],6.63
5,AAATATTTATAAATTGCACACAAATAATAACATTAT [CACACA_site8737],10.2
6,AGCCATATCTTTTTTGCACACACTACAATAAAACAA [CACACA_site1650],10.1
7,AAGAAAATATAAAATGCACACTATAAATTGTATATA [CACACA_site7928],9.72
8,ATAATACAAAATACATGTACAAATATTTTTCATATT [XGTACX_site1721],6.43
9,AATATATTTGTGTATGTGCGCAGTGTGTAATTTATT [GTGCAC_site9765],7.92
10,AAAAAAAAAAAAAAATGTACATATTAAGTATAATTA [XGTACX_site4616],6.23
11,TATATATATATGTGCACACCAATTGTATGTAATATA [CACACA_site3889],10.6
12,ATATTATTTTATGCTACACACATTTTCTCTTATAAA [CACACA_site943],7.25
13,AAAATTAACCGTAACACACACACATATAAATATGTA [CACACA_site7791],6.55
14,TACTTTCAAAAGATCACACATATATATATATATATA [CACACA_site5630],9.53
15,GCTAAAAGTATATGCACACACATATATATGCACATA [CACACA_site1635],11
16,TTTTAATTTATTTATGCACACATATATAATTACACA [CACACA_site8126],10.1
17,ATTTTATTTAAATACACACACATATATATATTATAT [CACACA_site4607],7.14
18,TATAATATAATATATGCACACAAATATGTATATATG [CACACA_site8664],9.95
19,AATATTGCACCATTTTGTACATAATATATTCAAATA [XGTACX_site475],10.3
20,TGTATAATATTTGGTGCACACAAATTAACAACTGTT [CACACA_site9245],10.6
21,ATTTCGTAATTTATATCACACACATATATATATAAT [CACACA_site9021],6.84
22,TGCAATTTAATATGAGTGCATATATTGAGAAAATAC,9.36
23,ATTAAAAATTCAATTGCACACGCACATATTTTAATA [CACACA_site8618],9.92

row,Sequence,gcPBM binding intensity (ln)
1,ATAAAATAATCTTATGCACACCAAAAATTTATATAA [CACACA_site8332],10.4
2,TTTTTTTTTTATTTTGCACACTTCTAATTTAGTTGT [CACACA_site3429],10.7
3,AAATTTTAATTAGACTGTACACATTTTAGAATAATT [XGTACX_site4819],6.17
4,AAGGTATGATTAATCACACACATAAATATATATACA [CACACA_site2658],6.67
5,ATTTAACAACTTCAAACACACAATATAGATTTATAT [CACACA_site7067],6.6
6,AAATAATAAATTATAACACACATATATATATATATA [CACACA_site4045],9.33
7,ATAATATATATATATGCATGTACATATTTATCTTTA [TGCATGCA_site32],6.74
8,TAAGAAATAAATAGTACACACATAGACACCCACCCA [CACACA_site8429],7.64
9,ATTAAAAAAATATAAACACACAAAAAAAAAATATAC [CACACA_site1100],7.06
10,TGGCACTAAAAAAATAAACACACAGATTTATATAAT [CACACA_site8386],6.51
11,AAAGGATTTATACTAGTGCAAAAATATAAAAATATA,9.12
12,TTTTAATTGTTTATTTGTACATATGTTTAATTATAT [XGTACX_site571],6.79
13,ATACTGTATAGTCGCACACAAAAATATAAAATATTT [CACACA_site6004],6.65
14,GCTTTTGTCATGTGCACACACGTATATATTATATAT [CACACA_site6146],11.5
15,CATTTGCACACGCACACACACATAAAAAGAAAAATA [CACACA_site6297],10.8
16,TTCCTTTGTCCTAACTGTACTCAAATTTATTAGTGG [XGTACX_site226],7.04
17,TTATGTCATAAATGCACACATATATATATACATATA [CACACA_site1588],10.5
18,TTTTCTGTATATTGTGTGCACACAATTAACAAAAAA [GTGCAC_site9817],10.6
19,TTATAGAACTATATTGCACACATAATATATATATAT [CACACA_site9042],10.1
20,AGAGAGATGACAAAAAGATGAATAACGTTAAGGGAT [XGTACX_negctrl_site120],7.4
21,TAATAATTATTGCACGCACACAAAAACCTATAGATT [CACACA_site2931],10.6
22,ATTTCTCTATCGTAATGTACAAAAAAAAGGGAAAAG [XGTACX_site1335],6.48
23,TGAACTCATAGGAAAACACACATATGTGTAATATAT [CACACA_site4267],7.27

row,Sequence,gcPBM binding intensity (ln)
1,AAAAAATAAAAAGATACACACATATGTATAATATAC [CACACA_site1496],6.83
2,AAATAATTTATATATTGTACAAATATTAAATGCGAA [XGTACX_site3390],7.16
3,AAAAGGAACGGACACACACACATATATATATATATA [CACACA_site5894],9.45
4,ATATTAATAATATATACACACATAAGTATTGTATAT [CACACA_site4095],6.46
5,TTTCCCTACCAAAAATGTACTTATAAGCGTTTTTAT [XGTACX_site739],6.5
6,TTAACCTTTTGATATTGTACCCATAATCTAATACAA [XGTACX_site769],6.47
7,TAAAATAAAAAGTTTACACACATATATAATTTTAAT [CACACA_site662],6.24
8,ATTATGCACAGACACACACACACACTACTAAAAAAT [CACACA_site7252],11.1
9,ATTTTTTTATTTTGTGCACACACATAAAAATATATA [CACACA_site762],11.4
10,CACTTTTTTTAAATGTGTACGTATATGAAAATATCA [XGTACX_site4854],6.38
11,TTTTTTATTTTGTGCACACACATAAAAATATAAATA [CACACA_site6497],11.4
12,TAGAATGTATGTAGTGCACACCTCTATAATATATTA [CACACA_site1873],10.5
13,ACGCTAATTATGTGCACACAAATTAAAGGTCTACAA [CACACA_site147],11.4
14,AACTTAAAAAATAAATGTACATAAATATAAACATAT [XGTACX_site2987],6.59
15,CCATTTTAAATATGCACACAGATGCACTAACACATT [CACACA_site5099],10.6
16,AACGGGTAATGCACAAAAAAAAAAAAATAAAATAAA [TGCATGCA_negctrl_site474],10.9
17,TTTTTCTTTCTCTATTGTACACATGGAAACACATAA [XGTACX_site4601],7.56
18,CACATAAATAATTAAACACACATTGTTCTAGACAAT [CACACA_site2378],6.51
19,TTCATTCAAATTAACGTGCACATTATTAGTAAAAAC,10.7
20,TTCATATATAATTGTACACACAAAAACGACATTGTG [CACACA_site2074],7.05
21,AAAAAAAAAAAAAAGAGTACACAGACGTTCAAAGGT [XGTACX_site7566],6.85
